The text below walks through data of ChEMBL document CHEMBL1961873, “Compounds: GSK PKIS; Assays: Nanosyn kinase panel” (2012).

What is called inhibition is the drop in the measured response relative to a control, in per cent.

The structures appear in SMILES notation. “And” between values parts separate entries of the source, which are not always exact repeats. Equal values may be shown once.

In assay [1] the target is T1, 3-phosphoinositide-dependent protein kinase 1 (Homo sapiens) (UniProt O15530).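 Also: values are mean inhibition of PDK1.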
T1 sequence (whole entry): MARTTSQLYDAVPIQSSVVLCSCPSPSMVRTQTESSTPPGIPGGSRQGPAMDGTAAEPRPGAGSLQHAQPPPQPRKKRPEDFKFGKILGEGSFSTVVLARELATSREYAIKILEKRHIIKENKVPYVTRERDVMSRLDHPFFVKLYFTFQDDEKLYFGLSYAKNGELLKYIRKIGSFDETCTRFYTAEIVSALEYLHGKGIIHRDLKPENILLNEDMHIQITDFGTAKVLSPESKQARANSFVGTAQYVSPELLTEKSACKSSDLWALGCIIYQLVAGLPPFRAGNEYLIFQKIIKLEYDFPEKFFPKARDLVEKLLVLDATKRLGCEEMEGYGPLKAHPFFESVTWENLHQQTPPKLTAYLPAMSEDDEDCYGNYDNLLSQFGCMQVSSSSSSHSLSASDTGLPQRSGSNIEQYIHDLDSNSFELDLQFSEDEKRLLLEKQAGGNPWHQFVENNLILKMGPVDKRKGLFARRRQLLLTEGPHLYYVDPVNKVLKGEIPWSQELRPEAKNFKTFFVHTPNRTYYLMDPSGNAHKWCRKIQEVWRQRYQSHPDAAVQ
As to conditions: at 0.1 µM.

The target of assay [2] is cAMP-dependent protein kinase catalytic subunit alpha (Homo sapiens) (UniProt P17612). As to conditions: at 0.1 µM.
For assay [3] the target is unchanged. Particulars: at 1 µM.
The target of assay [4] is Protein kinase C alpha type (Homo sapiens) (UniProt P17252). As to conditions: at 0.1 µM.
Assay [5] shares this target. Particulars: at 1 µM.
The target of assay [6] is Protein kinase C beta type (Homo sapiens) (UniProt P05771). As to conditions: at 0.1 µM.
The target is the same in assay [7]. Particulars: at 1 µM.
The target of assay [8] is Protein kinase C eta type (Homo sapiens) (UniProt P24723). Particulars: at 0.1 µM.
Assay [9] shares this target. As to conditions: at 1 µM.
The target in assay [10] is Protein kinase C gamma type (Homo sapiens) (UniProt P05129). As to conditions: at 0.1 µM.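 Also: values are mean percent inhibition of PKC gamma.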

Protein kinase C beta type (Homo sapiens), sequence (P05771 2-671 limits assumed): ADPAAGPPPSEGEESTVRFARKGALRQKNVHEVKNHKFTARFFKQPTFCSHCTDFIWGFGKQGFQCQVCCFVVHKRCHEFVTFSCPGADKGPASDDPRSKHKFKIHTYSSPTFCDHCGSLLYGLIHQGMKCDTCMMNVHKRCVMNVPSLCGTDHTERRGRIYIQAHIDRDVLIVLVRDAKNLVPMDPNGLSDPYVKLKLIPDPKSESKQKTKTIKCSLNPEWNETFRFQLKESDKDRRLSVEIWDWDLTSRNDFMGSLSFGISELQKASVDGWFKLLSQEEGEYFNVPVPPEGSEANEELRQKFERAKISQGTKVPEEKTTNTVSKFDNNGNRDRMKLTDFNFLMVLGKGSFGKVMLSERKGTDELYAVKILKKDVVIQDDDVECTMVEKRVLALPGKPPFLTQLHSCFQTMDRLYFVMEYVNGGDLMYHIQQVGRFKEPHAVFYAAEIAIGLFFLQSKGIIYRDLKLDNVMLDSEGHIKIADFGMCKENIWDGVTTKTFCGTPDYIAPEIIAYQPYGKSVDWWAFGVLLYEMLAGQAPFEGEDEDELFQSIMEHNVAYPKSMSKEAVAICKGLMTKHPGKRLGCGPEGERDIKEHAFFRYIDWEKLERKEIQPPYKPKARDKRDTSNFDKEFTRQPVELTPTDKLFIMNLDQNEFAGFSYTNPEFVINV
Protein kinase C eta type (Homo sapiens), sequence (P24723 whole entry): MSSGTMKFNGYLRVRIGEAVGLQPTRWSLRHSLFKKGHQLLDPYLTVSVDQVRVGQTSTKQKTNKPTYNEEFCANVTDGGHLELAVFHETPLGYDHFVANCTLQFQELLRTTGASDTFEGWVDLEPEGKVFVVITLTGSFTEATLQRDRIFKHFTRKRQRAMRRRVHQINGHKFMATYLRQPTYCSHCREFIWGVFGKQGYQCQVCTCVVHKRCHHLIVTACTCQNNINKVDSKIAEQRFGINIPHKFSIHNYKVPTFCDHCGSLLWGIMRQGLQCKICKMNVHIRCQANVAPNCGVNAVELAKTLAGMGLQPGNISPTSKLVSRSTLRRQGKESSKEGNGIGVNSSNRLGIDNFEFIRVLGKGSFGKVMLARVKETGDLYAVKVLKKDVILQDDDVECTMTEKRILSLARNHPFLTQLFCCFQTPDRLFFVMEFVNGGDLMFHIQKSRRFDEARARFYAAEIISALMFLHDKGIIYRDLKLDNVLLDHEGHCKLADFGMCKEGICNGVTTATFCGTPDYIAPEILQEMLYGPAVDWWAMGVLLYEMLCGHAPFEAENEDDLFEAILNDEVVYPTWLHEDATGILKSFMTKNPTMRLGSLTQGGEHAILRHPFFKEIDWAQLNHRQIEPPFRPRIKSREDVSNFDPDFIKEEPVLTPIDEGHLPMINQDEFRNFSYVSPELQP

For `COc1ccc(-c2nn3ncccc3c2-c2ccnc(Nc3ccc(F)c(F)c3)n2)cc1`, the inhibition in [1] is 0.91%; in [2], 1.99%; in [3], 3.24%; in assay [4], 0.39%; in [5], 1.74%; in assay [6] it was 1.53%. In addition, the inhibition in [7] is 5.16%; in [8], 1.15%; in [9] it was 7.16%; in assay [10], 4.72%.

As to `COc1cc(N2CCN(C(C)C)CC2)ccc1Nc1nc(Nc2cccc3ncccc23)c2cc[nH]c2n1`, the inhibition in [1] was -0.4%; in [2], 0.01%; in [3], 0.68%; in assay [4] it was -0.39%; in assay [5] it was 1.71%; in [6], -0.38%. Moreover, the inhibition was 2.34% in [7], -2.11% in [8], -3.36% in assay [9] and -0.77% in assay [10].

Turning to `Fc1ccc(Nc2nccc(-c3c(-c4ccc(C(F)(F)F)cc4)nn4ncccc34)n2)cc1F`, the inhibition in [1] is 3.96%; in assay [2], 1.44%; in assay [3], 1.2%; in assay [4], 1.5%; in assay [5] it was 2.09%; in [6], -0.08%. In addition, the inhibition in assay [7] is -1.29%; in assay [8], 0.94%; in [9] it was 1.72%; in [10] it was 1.67%.

Take `COC(=O)Nc1nc2cc(Oc3ccc(NC(=O)Nc4ccccc4)cc3)ccc2[nH]1`: the inhibition was 1.31% in assay [1]; 2.49% in assay [2]; 2.15% in assay [3]; -0.02% in [4]; 0.51% in [5]; 1.53% in assay [6]. For the same compound, the inhibition in assay [7] was found to be 2.12%; in [8], 2.8%; in assay [9], 6.1%; in assay [10] it was 0.41%.

Regarding `Cc1cc(O)cc(C)c1/C=C/c1cncc(C(=O)OC(C)(C)C)c1`, the inhibition in assay [1] was 1.42%; in assay [2] it was 1.82%; in [3], 3.63%; in assay [4], 0.14%; in assay [5] it was 0.77%; in assay [6] it was 0.46%. In addition, the inhibition in [7] is -1.03%; in assay [8], -1.29%; in assay [9], 3.71%; in assay [10] it was 3.91%.

`CN1CCC(C(=O)Nc2n[nH]c3nc(-c4ccc(O)cc4)c(Br)cc23)CC1`: the inhibition in assay [1] is 0.58% and 1.23%; in assay [2] it was -1.53% and 1.47%; in assay [3] it was 1.39% and 2.8%; in assay [4], -2.91% and 0.74%; in assay [5], 7.49% and 11.2%; in assay [6], 2.04% and 0.96%. In addition, the inhibition in assay [7] is 13.9% and 10.2%; in assay [8], 3.63% and 1.62%; in assay [9], 8.67% and 3.54%; in [10] it was 4.29% and -2.24%.

`CC(C)c1ccc(-c2cc(-c3c[nH]nc3-c3ccccn3)ccn2)cc1`: the inhibition in assay [1] worked out at 1.17%; in assay [2], 1.32%; in [3], 2.36%; in assay [4] it was 0.02%; in assay [5] it was 1.23%; in assay [6], 2.16%. Also, the inhibition in [7] was 3.68%; in assay [8] it was 1.36%; in assay [9], 0.07%; in assay [10] it was -1.26%.

For `CCCNc1cccc(-n2ncc3c(N/N=C/c4ccncc4)ncnc32)c1`, the inhibition in assay [1] worked out at 1.19%; in assay [2], 1.59%; in assay [3] it was 3.62%; in assay [4] it was 0.98%; in assay [5], 1.45%; in [6] it was 1.35%. The inhibition in assay [7] is 5.99%; in assay [8], 2.17%; in [9] it was 2.92%; in [10], 1.35%.

On to `CCS(=O)(=O)c1ccc(OC)c(Nc2ncc(-c3cccc(C(C)=O)c3)o2)c1`, for which the inhibition is 0.17% in assay [1]; 1.47% in assay [2]; 1.88% in [3]; 0.74% in assay [4]; 0.95% in assay [5]; -0.44% in [6]. For the same compound, the inhibition in [7] was 3.77%; in assay [8], 3.76%; in [9] it was 3.11%; in assay [10], 2.68%.

For `N#Cc1cccc(Nc2ncc(-c3ccccc3)o2)c1`, the inhibition in assay [1] was 0.43%; in [2], 0.96%; in assay [3] it was 1.68%; in [4] it was -0.44%; in assay [5], 0.37%; in assay [6] it was 0.7%. Also, the inhibition in assay [7] was 2.96%; in assay [8], 0.23%; in assay [9] it was 2%; in assay [10] it was -0.01%.

As to `CS(=O)(=O)CCNCc1ccc(-c2ccc3ncnc(Nc4ccc(OCc5ccccc5)cc4)c3c2)o1`, the inhibition amounted to 1.7% in assay [1]; 2.17% in [2]; 2.45% in assay [3]; 0.5% in assay [4]; 1.49% in [5]; 1.41% in assay [6]. The inhibition came to 0.21% in [7], 3.12% in [8], 3.6% in assay [9] and 2.13% in assay [10].

As for `Cc1cc(O)cc(C)c1/C=C/c1cncc(C(N)=O)c1`, the inhibition in assay [1] is 1.65%; in assay [2] it was 1.78%; in assay [3], 2.91%; in assay [4] it was 1.24%; in [5] it was 1.91%; in assay [6] it was -0.18%. Also, the inhibition in assay [7] was -2.09%; in assay [8] it was 1.74%; in assay [9], -2.58%; in assay [10], 3.81%.

Consider `COc1cccc(Nc2nccc(-c3cnn4ncccc34)n2)c1`, for which the inhibition was 2.46% in assay [1]; 1.16% in [2]; 6.04% in [3]; 6.2% in assay [4]; 43.4% in assay [5]; 0.55% in assay [6]. The inhibition in assay [7] is 5.61%; in [8] it was 2.46%; in assay [9] it was 7.69%; in [10], -1.41%.

`CS(=O)(=O)Nc1ccc(-c2cc(-c3ccccc3)cc(C(N)=O)c2N)cc1`: the inhibition in assay [1] is -0.56%; in [2] it was 0.69%; in assay [3], -0.07%; in assay [4] it was 0.46%; in assay [5], 1.59%; in assay [6], -0.05%. Besides, the inhibition is -0.92% in assay [7], 1.6% in assay [8], 1.53% in assay [9] and 1.15% in [10].

For `O=C1Nc2ccccc2/C1=C1\CCc2cc(O)ccc21`, the inhibition in assay [1] is 15.1%; in [2] it was 2.16%; in assay [3], 4.57%; in assay [4], 1.24%; in assay [5] it was 2.87%; in assay [6], 0.69%. For the same compound, the inhibition in assay [7] turned out to be 1.16%; in [8], 2.22%; in assay [9], 3.7%; in [10] it was 2.96%.

Consider `CC1(C)CC(n2cnc(-c3ccc(F)cc3)c2-c2ccnc(N)n2)CC(C)(C)N1`, for which the inhibition is 0.82% in assay [1]; 0.29% in [2]; 4.01% in [3]; 0.96% in assay [4]; 2.63% in [5]; 1.89% in assay [6]. Further, the inhibition in [7] was 3.35%; in assay [8], 1.68%; in [9], -2.97%; in assay [10] it was -2.6%.

Regarding `NC(=O)c1ccc2c(-c3ccnc(NCCCO)n3)c(-c3ccc(F)cc3)nn2c1`, the inhibition is 2.05% in assay [1]; 2.22% in assay [2]; 2.01% in [3]; 1.39% in assay [4]; 11% in assay [5]; 2.42% in assay [6]. For the same compound, the inhibition amounted to 17.5% in assay [7], 2.29% in [8], 4.92% in assay [9] and 3.3% in assay [10].

In the case of `NS(=O)(=O)c1ccc(N/N=C2\C(=O)Nc3cccc(CCc4ccncc4)c32)cc1`, the inhibition is 6.76% in assay [1]; 1.41% in [2]; 1.07% in [3]; 0.11% in [4]; 0.43% in [5]; -0.59% in assay [6]. In addition, the inhibition is -0.96% in assay [7], -1.41% in assay [8], 1.16% in [9] and -0.97% in assay [10].

As for `N#Cc1ccc2c(-c3ccnc(NC4CC4)n3)c(-c3ccc(F)cc3)nn2c1`, the inhibition in [1] was 0.01%; in [2] it was 1.59%; in [3], 0.4%; in assay [4], 0.15%; in [5], 1.24%; in assay [6], -1.19%. Further, the inhibition in assay [7] is -0.72%; in assay [8], 2.95%; in [9] it was 0.36%; in assay [10], 1.4%.
